# Source: the supplement of paper PMC7184167
# Where a name gives a salt, the structure may show the parent alone.
# Tested on: replication-induced senescent mouse newborn dermal fibroblasts (NBF)
# Assay: relative cell viability of senescent cells (fraction); higher = less killing of senescent cells
# Details: 1 µM; 3 days
# Method: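 Replication-induced senescent newborn mouse skin fibroblasts (NBFs) in 24-well plates were treated with a Selleck FDA-approved drug library at 1 µM for 3 days.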
row,SMILES,relative cell viability
1,CC1(C)CCC(c2ccc(Cl)cc2)=C(CN2CCN(c3ccc(C(=O)NS(=O)(=O)c4ccc(N[C@H](CCN5CCOCC5)CSc5ccccc5)c(S(=O)(=O)C(F)(F)F)c4)cc3)CC2)C1 [Navitoclax (ABT-263)],1.04
2,Nc1nc(F)nc2c1ncn2[C@@H]1O[C@H](CO)[C@@H](O)[C@@H]1O [Fludarabine],0.0671
3,NC(=O)c1ccc(I)c([N+](=O)[O-])c1 [Iniparib (BSI-201)],0.209
4,Clc1ccc(C(Cn2ccnc2)OCc2c(Cl)cccc2Cl)c(Cl)c1 (stereo not given) [Isoconazole nitrate],0.937
5,COc1cc([C@@H]2c3cc4c(cc3[C@@H](O[C@@H]3O[C@@H]5CO[C@@H](c6cccs6)O[C@H]5[C@H](O)[C@H]3O)[C@H]3COC(=O)[C@H]23)OCO4)cc(OC)c1O [Teniposide],1.08
6,COCCOC(=O)C1=C(C)NC(C)=C(C(=O)OC(C)C)C1c1cccc([N+](=O)[O-])c1 (stereo not given) [Nimodipine],1.15
7,Nc1ncn([C@H]2C[C@H](O)[C@@H](CO)O2)c(=O)n1 [Decitabine],0.211
8,C#C[C@]1(O)CC[C@H]2[C@@H]3CCC4=CC(=O)CC[C@@H]4[C@H]3CC[C@@]21CC [Levonorgestrel],0.996
9,Nc1ccccc1NC(=O)c1ccc(CNc2nccc(-c3cccnc3)n2)cc1 [Mocetinostat (MGCD0103)],0.36
10,O=C(O)c1ccc(-n2nc(-c3ccccc3O)nc2-c2ccccc2O)cc1 [Deferasirox],1.07
11,COc1cc2nc(N3CCN(C(=O)c4ccco4)CC3)nc(N)c2cc1OC [Prazosin HCl],0.927
12,C[C@@H]1[C@H](O)[C@@H](C)/C=C/C=C/C=C/C=C/C=C/C=C/C=C/[C@H](O[C@@H]2O[C@H](C)[C@@H](O)[C@H](N)[C@@H]2O)C[C@@H]2O[C@](O)(C[C@@H](O)C[C@@H](O)[C@H](O)CC[C@@H](O)C[C@@H](O)CC(=O)O[C@H]1C)C[C@H](O)[C@H]2C(=O)O [Amphotericin B],0.766
13,C[C@H](NCc1ccc(OCc2cccc(F)c2)cc1)C(N)=O [Safinamide Mesylate],0.955
14,O=S(=O)(c1cccc2cnccc12)N1CCCNCC1 [Fasudil (HA-1077) HCl],1.14
15,CC(C)(C#N)c1cc(Cn2cncn2)cc(C(C)(C)C#N)c1 [Anastrozole],0.993
16,CC(C)c1nc(CN(C)C(=O)N[C@H](C(=O)N[C@@H](Cc2ccccc2)C[C@H](O)[C@H](Cc2ccccc2)NC(=O)OCc2cncs2)C(C)C)cs1 [Ritonavir],1.15
17,Oc1ccc(/C=C/c2cc(O)cc(O)c2)cc1 [Resveratrol],1.02
18,Oc1ncnc2[nH]ncc12 [Allopurinol],0.796
19,C[C@]12CCC(=O)C=C1CC[C@@H]1[C@@H]2[C@@H](O)C[C@@]2(C)[C@H]1CC[C@]2(O)C(=O)CO [Hydrocortisone],0.786
20,Cc1ccc(Nc2nccc(N(C)c3ccc4c(C)n(C)nc4c3)n2)cc1S(N)(=O)=O,1.05

row,SMILES,relative cell viability
1,O=C(O)c1cccnc1 [Nicotinic Acid],0.937
2,COC(=O)C1=C(C)NC(C)=C(C(=O)OCC(C)C)C1c1ccccc1[N+](=O)[O-] (stereo not given) [Nisoldipine],1.12
3,NCCCC(O)(P(=O)(O)O)P(=O)(O)O [Alendronate sodium trihydrate],0.251
4,CCOc1ccccc1OCCN[C@H](C)Cc1ccc(OC)c(S(N)(=O)=O)c1 [Tamsulosin hydrochloride],1.1
5,Cc1ccc(C)c(OCCCC(C)(C)C(=O)O)c1 [Gemfibrozil],1.02
6,CC(C)(C)C(=O)OCOP(=O)(COCCn1cnc2c(N)ncnc21)OCOC(=O)C(C)(C)C [Adefovir Dipivoxil],0.924
7,CO[C@H]1/C=C/O[C@@]2(C)Oc3c(C)c(O)c4c(O)c(c(/C=N/N5CCN(C)CC5)c(O)c4c3C2=O)NC(=O)/C(C)=C\C=C\[C@H](C)[C@H](O)[C@@H](C)[C@@H](O)[C@@H](C)[C@H](OC(C)=O)[C@@H]1C [Rifampin],1.11
8,CC(C)C[C@H](NC(=O)[C@@H](NC(=O)c1cccc(-c2ccccc2)n1)[C@@H](C)O)B(O)O,1.1
9,O=C(N[C@H](CO)[C@H](O)c1ccc([N+](=O)[O-])cc1)C(Cl)Cl [Chloramphenicol],0.706
10,CNC(=O)c1cc(Oc2ccc(NC(=O)Nc3ccc(Cl)c(C(F)(F)F)c3)c(F)c2)ccn1 [Regorafenib (BAY 73-4506)],0.958
11,CCCSc1ccc2[nH]c(NC(=O)OC)nc2c1 [Albendazole],1.08
12,Nc1ncnc2c1ncn2[C@@H]1O[C@H](CO)[C@@H](O)[C@H]1O [Adenosine],0.937
13,CNC(=C[N+](=O)[O-])NCCSCc1csc(CN(C)C)n1 [Nizatidine],0.956
14,C[C@H](Cc1cc2c(c(C(N)=O)c1)N(CCCO)CC2)NCCOc1ccccc1OCC(F)(F)F [Silodosin],0.806
15,CC(C)(C)NC(=O)[C@H]1CC[C@H]2[C@@H]3CC[C@H]4NC(=O)C=C[C@]4(C)[C@H]3CC[C@]12C [Finasteride],0.942
16,C[C@@](Cc1ccc(O)c(O)c1)(NN)C(=O)O [Carbidopa],1.05
17,Nc1nc2c(ncn2COC(CO)CO)c(=O)[nH]1 [Ganciclovir],0.995
18,Cc1cn[nH]c1 [Fomepizole],1.07
19,C#Cc1cccc(Nc2ncnc3cc(OC)c(OCCCCCCC(=O)NO)cc23)c1,1.02
20,CCCCC(=O)N(Cc1ccc(-c2ccccc2-c2nnn[nH]2)cc1)[C@H](C(=O)O)C(C)C [Valsartan],0.897
